Compounds with a hit are over-represented: about 19% of the library has one in this group of screens.
Pf growth 96h – P. falciparum growth inhibition at 96 hour, primary screen for plastid delayed-death inhibitors | 6.9% of 320,000 active | AID 504834 | Potency, µM (doses to about 28.7 µM), without a hit: at the top dose activity change, negative = inhibition, hits mostly inhibitors | P. falciparum luciferase reporter growth, 96 h; further: potency means the concentration at half of the fitted maximal effect; on the % scale 0 is the no-effect control and ±100 the full control effect
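Erythrocytes infected with luciferase-expressing P. falciparum were dispensed at 2% hematocrit and 0.05% parasitemia (final), then incubated with compounds 96 hours at 37 C in 5% CO2. Luminescence after detection reagent addition reported growth.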
CHX counter – counter-screen for Shiga toxin inhibitors: cycloheximide protein synthesis inhibition; 12% of 300,000 active; cell reporter, cycloheximide protein synthesis inhibition counterscreen; max response, %; in the data active means max response mostly above about 13%, no sharp cut-off; inactive means mostly below about 14%; further: read at 38.3 µM for the half of the compounds with a filed dose; 0% is about no effect
Shiga inhibitor – blocks Shiga toxin action in Vero cells | Vero cells, Shiga toxin protein synthesis inhibition reporter | inhibition, % at 38.7 µM | 9.2% of 290,000 active; in the data active means inhibition mostly above about 28%, no sharp cut-off; inactive means mostly below about 43%; further: 0% is about no effect
Pf growth 48h – inhibits P. falciparum growth in the first generation, 48 h; P. falciparum luciferase growth in erythrocytes, 48 h; Potency, µM (series often up to 28.7 µM), for the others: at the top dose activity change, negative = inhibition, usual class: inhibitors; 5.9% of 310,000 active; AID 504832; further: potency means the concentration at half of the fitted maximal effect; on the % scale 0 is the no-effect control and ±100 the full control effect
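Luciferase-expressing P. falciparum in infected erythrocytes (2% hematocrit, 0.1% parasitemia final) in RPMI 1640/0.5% Albumax were exposed to compound for 48 hours at 37 C, 5% CO2; growth read as luminescence.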
Lassa entry inh – blocks Lassa virus binding to or entry into cells | Lassa virus pseudotype entry inhibition, cell reporter | Potency, µM (doses to about 37.9 µM), for the others: at the top dose activity change, negative = inhibition, actives largely listed as inhibitors | 1.2% of 300,000 active | AID 540256; calls by dose curve; tested in HEK293 cells; further: potency means the concentration at half of the fitted maximal effect; on the % scale 0 is the no-effect control and ±100 the full control effect; nearly all actives have a fitted effect of over 50% in size
Marburg entry inh – blocks Marburg virus binding to or entry into cells. AID 540276. Marburg virus pseudotyped entry inhibition, cell reporter. Potency, µM (series often up to 37.8 µM), for the others: at the highest dose activity change, negative = inhibition, hits mostly inhibitors. 1.8% of 300,000 active; calls by dose curve; tested in HEK293 cells; further: potency means the concentration at half of the fitted maximal effect; on the % scale 0 is the no-effect control and ±100 the full control effect
* = called active by the depositor; ? = inconclusive; / = no result shown; ! = a repeat was not active; [ ] = another dose, or the depositor's remark. Unless noted, the call rests on the fitted dose curve; in most records, active means well fitted inhibition curve with a large enough effect; inconclusive means small, poorly fitted or top-dose-only effect, or another doubt; inactive means no such curve, though single readings can be large or run the other way.

SMILES	Pf growth 96h	CHX counter	Shiga inhibitor	Pf growth 48h	Lassa entry inh	Marburg entry inh
COc1cc2c(cc1OC)C1=C(C#N)COCN1CC2	3.7µM*	-3	-12	?	22%	-2%
COc1cccc(NC(=O)CN2CCN(S(=O)(=O)c3ccc(F)cc3)CC2)c1	/	-2	-17	8%	11%	-2%
COC(=O)c1sccc1NC(=O)/C=C/c1ccc(Cl)cc1	13µM*	9	39	120%	14%	?
COc1ccccc1NC(=O)Cn1c(=O)n(-c2cccc(Cl)c2)c(=O)c2c1c1cc(C)ccc1n2C	/	/	/	/	5%[46.1 µM]	-7%[46.1 µM]
CC1CCC/C(=C\Nc2ccc(C(=O)O)c(O)c2)C1=O (stereo not given)	100%	38*	82*	98%	8%	-5%[46.1 µM]
CCOC(=O)c1c(NC(=O)CSc2nnc(C)s2)sc2c1CCC(C)C2 (stereo not given)	16%	-1	-10	12µM*	?	?
